SMN2 splice enh = qHTS Assay for Enhancers of SMN2 Splice Variant Expression; HEK293 SMN2-luciferase splicing reporter, luminescence, 30-36 h; hit rate 2.8% among 210,000; AID 1458, 2008; Potency, µM (doses to about 46.1 µM), inactives show top-dose activity change, positive = activation, usual class: activators; also: % of control where 0% means no effect; nearly all actives have a fitted effect of over 55% in size
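HEK293 cells carry an SMN2 […]–luciferase reporter in which exon 7 inclusion puts luciferase in frame. Cells were plated 10-12 h before compound addition, then incubated 30-36 h at 37C. ONE-Glo luminescence was read; sodium butyrate at 4.5 mM final served as control.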
KinaseGlo FLuc = Counterscreen for Luciferase (Kinase-Glo TM) Inhibition | Luciferin 4-monooxygenase (Photuris pensylvanica), Q27757 | Kinase-Glo luciferase, ATP luminescence, 8 min | Potency, µM (titrated, usually from 38.3 µM), inactives show at the highest dose activity change, negative = inhibition, usual class: inhibitors | hit rate 0.28% among 200,000 | AID 1379, 2008; also: % is scaled to controls: 0 for no effect and ±100 for the full control effect; nearly all actives have a fitted effect of over 60% in size
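Inhibition of Kinase-Glo luciferase light generation was assessed at 10 uM ATP in pH 7.2 imidazole buffer, with luminescence measured after eight minutes at ambient temperature.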
NPC1 promoter act = qHTS Assay for NPC1 Promoter Activators | Huh7 NPC1 promoter luciferase reporter, 24 h | Potency, µM (series often up to 9.22 µM), for inactives: top-dose activation, usual class: activators | hit rate 2.4% among 320,000; also: % of control where 0% means no effect; nearly all actives have a fitted effect of over 60% in size
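In 1536-well qHTS, Huh7 cells harboring an NPC1 promoter–luciferase construct received compound for 24 h; activation was quantified by luminescence following luciferase reagent addition.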
FLuc counter = qHTS profiling assay for firefly luciferase inhibitor/activator using purifed enzyme and Km concentrations of substrates (counterscreen for miR-21 project); purified FLuc, Km substrates, luminescence inhibition; Potency, µM (top dose mostly 57.5 µM), without a hit: top-dose activity change, negative = inhibition, actives largely listed as inhibitors; hit rate 6.9% among 360,000; AID 588342, 2011;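 also: plate controls were vehicle for no effect and reference inhibitor for full effect; nearly all actives have a fitted effect of over 55% in size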
Target sequence (P08659 whole entry, looked up): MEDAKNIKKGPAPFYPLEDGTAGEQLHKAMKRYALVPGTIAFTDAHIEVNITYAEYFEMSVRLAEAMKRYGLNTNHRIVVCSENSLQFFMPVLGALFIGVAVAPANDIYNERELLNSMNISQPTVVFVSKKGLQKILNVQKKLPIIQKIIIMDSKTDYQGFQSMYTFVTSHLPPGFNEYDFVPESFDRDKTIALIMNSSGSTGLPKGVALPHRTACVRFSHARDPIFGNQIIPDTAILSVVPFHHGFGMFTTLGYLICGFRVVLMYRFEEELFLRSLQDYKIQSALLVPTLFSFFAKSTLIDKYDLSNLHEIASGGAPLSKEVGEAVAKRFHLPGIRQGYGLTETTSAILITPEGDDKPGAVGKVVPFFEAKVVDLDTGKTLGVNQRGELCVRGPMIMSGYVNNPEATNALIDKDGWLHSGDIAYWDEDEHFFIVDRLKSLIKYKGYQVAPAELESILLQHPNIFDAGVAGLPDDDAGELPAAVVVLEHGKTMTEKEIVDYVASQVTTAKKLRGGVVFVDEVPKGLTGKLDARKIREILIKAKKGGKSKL
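Purified P. pyralis luciferase, 10 nM final, with Km-level 10 uM D-luciferin and 10 uM ATP in 50 mM Tris acetate pH 7.5, 10 mM Mg acetate, 0.01% Tween-20, 0.05% BSA; 6-point qHTS titration about 60 µM downward; luminescence read.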
Rab9 promoter act = qHTS Assay for Rab9 Promoter Activators; AID 485297, 2010; Huh7 Rab9 promoter-luciferase reporter, luminescence, 24 h; hit rate 2.8% among 320,000; Potency, µM (series often up to 9.22 µM), without a hit: at the highest dose activation, negative = inhibition, hits mostly activators; also: % of control where 0% means no effect; nearly all actives have a fitted effect of over 60% in size
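Huh7 cells stably carrying a Rab9 promoter-luciferase reporter, 1500 cells per well in OP-MEM I with 10% FBS, treated with compound 24 hours at 37C. Luciferase activity read by luminescence after 10 minutes with Amplite reagent.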
ELG1 genotoxic = qHTS screen for small molecules that induce genotoxicity in human embryonic kidney (HEK293T) cells expressing luciferase-tagged ELG1 | Potency, µM (series often up to 46 µM), inactives show at the highest dose activity change, positive = activation, hits mostly activators | HEK293T ELG1-luciferase reporter, luminescence, 16 h | hit rate 1.3% among 330,000; also: % of control where 0% means no effect; nearly all actives have a fitted effect of over 60% in size
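Genotoxic stress is detected as increased luminescence from luciferase-tagged ELG1 in HEK293T cells, measured with ONE-Glo after a 16 hr treatment at 37 °C.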
An asterisk follows results filed as active; ? = inconclusive; / = not tested or not shown; [ ] = another dose, or the depositor's remark. Shown are actives, neighbours in structure and some others; about 7.3% of the full set was active somewhere. Calls follow the shape of the dose curve; as a rule, active = well fitted curve in the direction sought with a large enough effect; inconclusive = small, poorly fitted or top-dose-only effect, or another doubt; inactive = no such curve, though single readings can be large; an effect the other way counts as inactive or inconclusive. Potency is read from the fitted curve at half-maximal effect.

SMILES | SMN2 splice enh | KinaseGlo FLuc | NPC1 promoter act | FLuc counter | Rab9 promoter act | ELG1 genotoxic
COc1cccc2cc(CC(=O)c3ccccc3)c(=O)oc12 | / | / | ? | 17µM* | ? | 11%
Cc1ccc(CCNC(=O)C2CCCN(S(=O)(=O)c3ccc4c(c3)oc(=O)n4C)C2)cc1 (stereo unspecified) | 12% | / | / | 1% | / | /
COC(=O)c1ccccc1NC(=O)COc1ccc2c(c1)OCO2 | / | / | 16% | -12% | ? | 4%
COc1cc(/C=N/NC(=O)C23CC4CC(CC(C4)C2)C3)cc(Br)c1O | 6% | 0% | -1% | 13µM* | 3% | 2%
CCC(C)NC(=O)c1cc2c(Cl)nc3ccc(C)cc3c2s1 (stereo unspecified) | 6% | / | / | -8% | / | /
Cc1cc(C(=O)CSc2nc3ccccc3c(=O)[nH]2)c(C)n1C | 35µM* | 0% | ? | ? | ? | 14µM*
O=C1N/C(=C\c2nc3ccccc3s2)c2ccccc21 | / | / | 1µM* | 0.19µM* | 0.28µM* | 0.58µM*
COc1ccc(C(=O)NCC2OCCc3ccccc32)c(O)c1 (stereo unspecified) | ? | 2% | 28% | 21µM* | ? | ?
COCCN1C(=O)c2[nH]nc(-c3ccccc3O)c2C1c1ccc(OCc2ccccc2)c(OC)c1 (stereo unspecified) | 6% | / | / | -11% | / | /
CC(C)(C)c1ccc(-c2nc3cc(N)ccc3o2)cc1 | / | / | 0.32µM* | 0.43µM* | 0.63µM* | 1.3µM*
CCN(CC)c1ccc(/C=N/OC(C)C(=O)Nc2ccc(C)cc2)cc1 (stereo unspecified) | 2% | 0% | 1% | ? | 0% | -2%
O=C(/C=C/c1cn(-c2ccccc2)nc1-c1cccnc1)N1CCCCC1 | 3% | -1% | 0% | 15µM* | 10% | -4%
CC(C)(C)NS(=O)(=O)c1ccc2nc(NC(=O)c3ccc(N4C(=O)CCC4=O)cc3)sc2c1 | -9% | -2% | -5% | 2% | -2% | -4%
Cc1ccc(CSc2cn(CC(=O)N3CCCC3)c3ccccc23)cc1 | / | / | / | 15µM* | / | /
O=C(Nc1ccccc1)N(Cc1c[nH]c2ccccc12)C1CCCCCC1 | 3% | / | / | -6% | / | /
N/C(=N\OC(=O)c1ccc(Cl)cc1)c1nonc1N | 17% | ? | -1% | 1.7µM* | -10% | 17%
COC(=O)N1C2CC3(C)CC(=O)CC1(C)C3c1ccccc12 (stereo unspecified) | 4%[9.22 µM] | -6%[7.66 µM] | / | / | / | /
CCc1ccc(NC(=O)C2C3/C=C\CCCCC32)cc1 (stereo unspecified) | 11µM* | 2% | 4.5µM* | ? | 3.2µM* | ?
O=C(O)c1ccc(CSc2nnc(COc3ccc(Cl)cc3Cl)o2)cc1 | 4% | 1% | 17% | 19µM* | 21% | ?
CC(=O)c1ccc2c(c1)Cc1cc(C(C)=O)ccc1-2 | / | / | 2.5µM* | ? | 1.8µM* | 18µM*
O=C1/C(=C/c2ccncc2)CCC/C1=C\c1ccncc1 | -106% | 1% | -40% | 0% | -32% | -23%
Clc1ccc(CONc2ncnc3nonc23)c(Cl)c1 | ? | 0% | ? | ? | 3.5µM* | 3%
CCc1nnc(NC(=O)c2cc(C)oc2C)s1 | / | / | -1% | 17µM* | 7% | 18%
CC(C)=CC(=O)Nc1nnc(C(C)C)s1 | 11µM* | 4% | 3.2µM* | 12µM* | 2.5µM* | ?
COc1ccc(NC(=O)N2CCc3c(sc4c3CCCC4)C2c2ccc(F)cc2)cc1 (stereo unspecified) | / | / | / | -4% | / | /
SMILES | SMN2 splice enh | KinaseGlo FLuc | NPC1 promoter act | FLuc counter | Rab9 promoter act | ELG1 genotoxic
Cc1ccc(C(=O)NCC(=O)OCC(=O)c2ccc3c(c2)OCCO3)cc1C | -6% | -4% | 7% | 21µM* | 8% | 12%
Nc1ccc2nc(CCCCc3nc4ccccc4[nH]3)[nH]c2c1 | / | / | -10% | 4% | 0% | -3%
Nc1c(N=Nc2ccccc2F)c(=O)[nH]n1-c1ccccc1 | 20% | -21% | ? | 3.8µM* | ? | ?
COc1cc(/C=C/c2[nH]c(=O)[nH]c(=O)c2[N+](=O)[O-])cc(OC)c1O | / | / | -7% | ? | -3% | -1%
O=C(/C=C\c1ccco1)Nc1nc(-c2ccccc2)cs1 | ? | -5% | 13% | 12µM* | ? | 3%
CCOc1ccc(NC(=O)CCc2nnc3n(C)c(=O)c4sccc4n23)cc1 | 0% | / | / | -6% | / | /
NC(=O)Cc1nc(-c2ccc(Br)cc2)cs1 | -13% | 1% | 0% | ? | 1% | 3%
O=C(O)c1cc(N/N=C/C(Cl)=C/c2ccccc2)ccc1Cl | 0.89µM* | -3% | ? | 0.11µM* | ? | ?
O=C(Nc1nc(COc2ccccc2)cs1)C12CC3CC(CC(C3)C1)C2 | -69% | 19% | 12% | 15µM* | 23% | ?
Cn1cc2ccc(N)cc2n1 | / | -2% | 1% | -16% | -5% | -2%
NS(=O)(=O)c1ccc(CCNC(=O)Cn2c(-c3cccs3)cc3ccccc32)cc1 | / | / | / | 0% | / | /
CCC(=O)Nc1cccc(NC(=O)COc2ccc(OC)cc2)c1 | 15% | 1% | -2% | 15µM* | -1% | ?
O=C(CSc1ccc(-c2ccccc2)nn1)c1cccs1 | 18µM* | -5% | ? | ? | ? | ?
O=c1c2ccccc2c(/C=N/c2nnc(Cc3ccccc3)s2)c(O)n1-c1ccc(Cl)cn1 | 0% | -2% | -4% | 1.9µM* | 2% | -1%
COc1cccc(NC(=O)CSc2nc(=O)[nH]c3c2CCCC3)c1 | / | / | / | -9% | / | /
Fc1cccc(/C=N/Nc2nc3ccccc3[nH]2)c1 | ? | -4% | ? | 8.5µM* | 3.2µM* | ?
CC(C)c1ccc(C(=O)Nc2ccc(-c3nc4ccccc4s3)c(Cl)c2)cc1 | ? | / | / | -10% | / | /
Cc1c(-c2cc(C(=O)O)c3ccccc3n2)cnn1C | 13% | 1% | -4% | -19% | -1% | -4%
CC(C)(C)c1ccc(-c2nc(O)c(CC(=O)O)s2)cc1 | / | / | -2% | 1.9µM* | 17% | 3%
COc1cc(OC)c(NC(=O)N2CCc3cc(OC)c(OC)cc3C2CC(=O)O)cc1Cl (stereo unspecified) | / | / | / | -18% | / | /
Cc1nc(N)sc1-c1csc(Nc2ccccn2)n1 | 8.9µM* | -7% | 2.2µM* | 6.7µM* | 1.6µM* | ?
